What follows are compounds tested on T1, YANK1. Details: concentration: 1 μM, replicates: in singlicate; n = 1.
T1 construct: gene STK32A
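Further: KINOMEscan kinase panel screen.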

First: Nc1nc(N)c2nc(-c3ccccc3)[nH]c2n1 [SKF-12778]
Second: Nc1n[nH]c2nnc(-c3ccccc3)c(-c3ccccc3)c12 [GW554060]
The “%Inh” value of the first is lower: 0% for the first, 7% for the second.

Compared with `COc1cc2nccc(Nc3cccc(Oc4ccccc4)c3)c2cc1OC.Cl` [GW284543], `COc1cc(Nc2ccnc3ccc(C(F)(F)F)cc23)cc(OC)c1OC` [GW577382] is lower in “%Inh” value: 5% for the first, 4% for the second.

First: CCc1ccc(-c2ccc3c(c2)-c2nn(C)cc2S(=O)(=O)N3C)cc1
Second: CCS(=O)c1ccc(-c2coc3ccc(-c4nnc(C)o4)cc23)cc1 (stereo not drawn)
The “%Inh” value of the first is lower: 0% for the first, 5% for the second.

`O=C(NCc1cccs1)c1cc(C(=O)c2c(Cl)cccc2Cl)c[nH]1` [GW823670] and `CCC(=O)c1c(-c2ccccc2)c2cc(Cl)ccc2c(=O)n1Cc1ccc(C(=O)O)cc1` are the same in “%Inh” value: 0% for the first, 0% for the second.

`CCCC(=O)Nc1n[nH]c2ncc(-c3cccc4ccccc34)cc12` [SB-642057] and `O=C(Nc1n[nH]c2cc(-c3ccccc3F)ccc12)C1CC1` [SB-733371] are the same in “%Inh” value: 0% for the first, 0% for the second.

`CCC(=O)c1c(-c2ccccc2)c2cc(Cl)ccc2c(=O)n1Cc1cc(S(C)(=O)=O)n(CC(F)F)n1` and `CCC(=O)c1c(-c2ccccc2)c2cc(Cl)ccc2c(=O)n1Cc1cc(S(C)(=O)=O)n(CC(N)=O)n1` are the same in “%Inh” value: 0% for the first, 0% for the second.

Going from `Nc1ncnc2c1ncn2-c1cccc(F)c1` [SKF-97560] to `Nc1ncnc2c1ncn2-c1ccc(Cl)cc1` [AH2635], the “%Inh” value falls from 17% to 0%.

First: Cc1c(Cn2c(C)nn3c(=O)cc(N4CCO[C@H](C)C4)nc23)cccc1C(F)(F)F [GSK2373690]
Second: FC(F)(F)c1ccc(-c2ncn(CCCN3CCOCC3)c2-c2ccncc2)cc1 [SB-217780]
The “%Inh” value of the first is lower: 11% for the first, 17% for the second.

First: COc1cc(Nc2nccc(N3CCC(NC(=O)C4COc5ccccc5O4)C3)n2)cc(OC)c1OC (stereo not drawn) [GSK1379761]
Second: COc1cc(Nc2nccc(N3CCC(NC(=O)C(C)c4ccc(Cl)cc4)C3)n2)cc(OC)c1OC (stereo not drawn) [GSK1379757]
The “%Inh” value of the first is higher: 9% for the first, 0% for the second.

Compared with `Cc1ccccc1COc1cc(-n2cnc3cc(Cl)ccc32)sc1C(N)=O` [GW813349], `COc1cc2ncn(-c3cc(OCc4ccc(S(C)(=O)=O)cc4)c(C(N)=O)s3)c2cc1OC` [GW869979] is lower in “%Inh” value: 14% for the first, 7% for the second.

`Cc1ccc(-c2ccc3c(ccc4sc5c(c43)NC[C@@H](C)N=C5N(C)C)n2)cn1` and `Cc1cc(Nc2nc(-c3cccc(C)n3)nc3ccccc23)ccn1` [GW872411] are the same in “%Inh” value: 0% for the first, 0% for the second.

Compared with `Fc1cccc(CSc2nnc(-c3ccc4c(c3)CCO4)o2)c1`, `COc1ccc(-c2coc3ccc(-c4nnc(SCc5cccc(C#N)c5)o4)cc23)cc1` is higher in “%Inh” value: 16% for the first, 21% for the second.

`CN1C(=O)C(Nc2cc(Cl)c(O)c(Cl)c2)=C(c2ccc(Cl)cc2)C1=O` [SB-404321] and `CCC(=O)c1c(-c2ccccc2)c2cc(Cl)ccc2c(=O)n1Cc1cc(C(=O)NC2CC2)n(C)n1` are the same in “%Inh” value: 0% for the first, 0% for the second.

Compared with `C[C@@H]1CC[C@H](C(=O)NC2CCCCC2)CN1c1cc(-c2ccc3c(N)n[nH]c3c2)nc(N)n1` [GSK2291363], `COc1ccc(-c2cc3c(C)nc(N)nc3n([C@H]3CC[C@H](OCCO)CC3)c2=O)cn1` is higher in “%Inh” value: 6% for the first, 14% for the second.

`COC(=O)c1c(-c2ccccc2)c2cc(Br)ccc2c(=O)n1Cc1ccc(S(C)(=O)=O)cc1` and `COC(=O)c1c(-c2ccccc2)c2cc(Br)ccc2c(=O)n1Cc1ccc(NC(=O)CCC(=O)O)cc1` are the same in “%Inh” value: 0% for the first, 0% for the second.

Compared with `Nc1nccc2scc(-c3ccc4c(c3)CCN4C(=O)Cc3ccccc3)c12` [GSK2576924], `COC(=O)c1c(-c2ccccc2)c2cc(C)ccc2c(=O)n1Cc1ccccc1` is lower in “%Inh” value: 10% for the first, 0% for the second.

`O=C(NCCNc1ccnc(Nc2ccc(F)cc2)n1)Nc1ccc2c(c1)OCO2` [GSK1379882] and `Cc1nnc(-c2ccc3ncn(-c4ccc(S(C)=O)cc4)c3c2)o1` (stereo not drawn) are the same in “%Inh” value: 0% for the first, 0% for the second.

Going from `COc1ccc(-n2cnc3c(N)ncnc32)cc1` [SKF-97236] to `CCC(=O)c1c(-c2ccccc2)c2cc(Cl)ccc2c(=O)n1Cc1cc(S(C)(=O)=O)n(CCC(C)(C)O)n1`, the “%Inh” value rises from 0% to 19%.

Each compound was assayed on T2, YANK2. Details: concentration: 1 μM, replicates: in singlicate; n = 1.
T2 construct: gene STK32B

Going from `Nc1nc(N)c2nc(-c3ccccc3)[nH]c2n1` [SKF-12778] to `Nc1n[nH]c2nnc(-c3ccccc3)c(-c3ccccc3)c12` [GW554060], the “%Inh” value falls from 1% to 0%.

First: COc1cc2nccc(Nc3cccc(Oc4ccccc4)c3)c2cc1OC.Cl [GW284543]
Second: COc1cc(Nc2ccnc3ccc(C(F)(F)F)cc23)cc(OC)c1OC [GW577382]
The “%Inh” value of the first is lower: 0% for the first, 16% for the second.

First: CCc1ccc(-c2ccc3c(c2)-c2nn(C)cc2S(=O)(=O)N3C)cc1
Second: CCS(=O)c1ccc(-c2coc3ccc(-c4nnc(C)o4)cc23)cc1 (stereo not drawn)
The “%Inh” value of the first is higher: 12% for the first, 11% for the second.

Compared with `O=C(NCc1cccs1)c1cc(C(=O)c2c(Cl)cccc2Cl)c[nH]1` [GW823670], `CCC(=O)c1c(-c2ccccc2)c2cc(Cl)ccc2c(=O)n1Cc1ccc(C(=O)O)cc1` is higher in “%Inh” value: 0% for the first, 4% for the second.

First: CCCC(=O)Nc1n[nH]c2ncc(-c3cccc4ccccc34)cc12 [SB-642057]
Second: O=C(Nc1n[nH]c2cc(-c3ccccc3F)ccc12)C1CC1 [SB-733371]
The “%Inh” value of the first is higher: 6% for the first, 0% for the second.

Going from `CCC(=O)c1c(-c2ccccc2)c2cc(Cl)ccc2c(=O)n1Cc1cc(S(C)(=O)=O)n(CC(F)F)n1` to `CCC(=O)c1c(-c2ccccc2)c2cc(Cl)ccc2c(=O)n1Cc1cc(S(C)(=O)=O)n(CC(N)=O)n1`, the “%Inh” value falls from 8% to 0%.

`Nc1ncnc2c1ncn2-c1cccc(F)c1` [SKF-97560] and `Nc1ncnc2c1ncn2-c1ccc(Cl)cc1` [AH2635] are the same in “%Inh” value: 0% for the first, 0% for the second.

Going from `Cc1c(Cn2c(C)nn3c(=O)cc(N4CCO[C@H](C)C4)nc23)cccc1C(F)(F)F` [GSK2373690] to `FC(F)(F)c1ccc(-c2ncn(CCCN3CCOCC3)c2-c2ccncc2)cc1` [SB-217780], the “%Inh” value falls from 18% to 1%.

`COc1cc(Nc2nccc(N3CCC(NC(=O)C4COc5ccccc5O4)C3)n2)cc(OC)c1OC` (stereo not drawn) [GSK1379761] and `COc1cc(Nc2nccc(N3CCC(NC(=O)C(C)c4ccc(Cl)cc4)C3)n2)cc(OC)c1OC` (stereo not drawn) [GSK1379757] are the same in “%Inh” value: 0% for the first, 0% for the second.

Going from `Cc1ccccc1COc1cc(-n2cnc3cc(Cl)ccc32)sc1C(N)=O` [GW813349] to `COc1cc2ncn(-c3cc(OCc4ccc(S(C)(=O)=O)cc4)c(C(N)=O)s3)c2cc1OC` [GW869979], the “%Inh” value falls from 2% to 0%.

`Cc1ccc(-c2ccc3c(ccc4sc5c(c43)NC[C@@H](C)N=C5N(C)C)n2)cn1` and `Cc1cc(Nc2nc(-c3cccc(C)n3)nc3ccccc23)ccn1` [GW872411] are the same in “%Inh” value: 0% for the first, 0% for the second.

`Fc1cccc(CSc2nnc(-c3ccc4c(c3)CCO4)o2)c1` and `COc1ccc(-c2coc3ccc(-c4nnc(SCc5cccc(C#N)c5)o4)cc23)cc1` are the same in “%Inh” value: 12% for the first, 12% for the second.

First: CN1C(=O)C(Nc2cc(Cl)c(O)c(Cl)c2)=C(c2ccc(Cl)cc2)C1=O [SB-404321]
Second: CCC(=O)c1c(-c2ccccc2)c2cc(Cl)ccc2c(=O)n1Cc1cc(C(=O)NC2CC2)n(C)n1
The “%Inh” value of the first is lower: 0% for the first, 9% for the second.

First: C[C@@H]1CC[C@H](C(=O)NC2CCCCC2)CN1c1cc(-c2ccc3c(N)n[nH]c3c2)nc(N)n1 [GSK2291363]
Second: COc1ccc(-c2cc3c(C)nc(N)nc3n([C@H]3CC[C@H](OCCO)CC3)c2=O)cn1
The “%Inh” value of the first is higher: 3% for the first, 0% for the second.

Compared with `COC(=O)c1c(-c2ccccc2)c2cc(Br)ccc2c(=O)n1Cc1ccc(S(C)(=O)=O)cc1`, `COC(=O)c1c(-c2ccccc2)c2cc(Br)ccc2c(=O)n1Cc1ccc(NC(=O)CCC(=O)O)cc1` is higher in “%Inh” value: 6% for the first, 21% for the second.

Compared with `Nc1nccc2scc(-c3ccc4c(c3)CCN4C(=O)Cc3ccccc3)c12` [GSK2576924], `COC(=O)c1c(-c2ccccc2)c2cc(C)ccc2c(=O)n1Cc1ccccc1` is lower in “%Inh” value: 9% for the first, 0% for the second.

First: O=C(NCCNc1ccnc(Nc2ccc(F)cc2)n1)Nc1ccc2c(c1)OCO2 [GSK1379882]
Second: Cc1nnc(-c2ccc3ncn(-c4ccc(S(C)=O)cc4)c3c2)o1 (stereo not drawn)
The “%Inh” value of the first is higher: 1% for the first, 0% for the second.

First: COc1ccc(-n2cnc3c(N)ncnc32)cc1 [SKF-97236]
Second: CCC(=O)c1c(-c2ccccc2)c2cc(Cl)ccc2c(=O)n1Cc1cc(S(C)(=O)=O)n(CCC(C)(C)O)n1
The “%Inh” value of the first is lower: 10% for the first, 13% for the second.

Reference: paper PMC5540273 (PLoS ONE, 2017)
